Inconclusive results are not listed. Where a structure was tested more than once in an assay, its records may differ in their call. Active and inactive are the calls of the source. Unless noted, calls come from the whole dose curve.
Key:
[1] = Nuclear factor erythroid 2-related factor 2/antioxidant responsive element (Nrf2/ARE) small molecule agonists: qHTS cell viability counter screen in human keratinocytes (AID 1919968; active = well fitted curve in the direction sought with a large enough effect in the repeat runs; an effect the other way counts as inactive or inconclusive; note: nearly all actives have a fitted effect of over 55% in size)
Outline: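 CellTiter-Fluor fluorescence, read 1 h after reagent, gave viability in the same wells as the ARE-luciferase assay. KeratinoSens cells (1,500/well) had 23 h compound exposure at 37 C/5% CO2 following 5 h plating.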

[2] = biological target: Gonadotropin-releasing hormone receptor (Homo sapiens) (UniProt P30968); assay: Human gonadotropin-releasing hormone receptor (GnRHR) small molecule agonists, calcium flux assay in GnRHR-HEK293 cells (AID 1920063); note: nearly all actives have a fitted effect of over 35% in size
Outline: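 Agonist mode: compounds at 15 concentrations, in triplicate, went onto calcium dye-loaded GnRHR-HEK293 cells. Intracellular calcium was then followed as 480/540 nm fluorescence at 1 s intervals over 3 min.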

[3] = biological target: KiSS-1 receptor (Homo sapiens) (UniProt Q969F8); assay: Human kisspeptin (KISS1R) small molecule agonists, calcium flux assay in KISS1R-HEK293 cells (AID 1920064; active = well fitted curve in the direction sought with a large enough effect in the repeat runs; an effect the other way counts as inactive or inconclusive)
Outline: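 Agonist mode: intracellular calcium rise tracked at 1 s intervals over 3 min (480/540 nm) immediately after compound addition to dye-loaded KISS1R-HEK293 stable cells. Each compound tested at 15 concentrations in triplicate.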

[4] = G protein-coupled receptor (GPCR) small molecule agonists, calcium flux assay: HEK293 wild type cell line counter screen (AID 1920065)
Outline: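 Calcium flux counter screen: compound added in agonist mode at 15 concentrations in triplicate to dye-loaded parental HEK293 cells. Fluorescence (480/540) read kinetically for 3 min; ATP served as positive control.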

[5] = p53 small molecule agonists, cell-based qHTS assay with human liver microsomes: qHTS cell viability counter screen (AID 1963579); note: nearly all actives have a fitted effect of over 45% in size
Outline: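 Viability of p53RE-bla cells is measured as CellTiter-Glo luminescence following a 16 h, 37 C incubation with compound, liver microsomes from human donors and NADPH.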

[6] = p53 small molecule agonists, cell-based qHTS assay with rat liver microsomes: qHTS cell viability counter screen (AID 1963580); note: nearly all actives have a fitted effect of over 45% in size
Outline: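 Cytotoxicity counter screen: intracellular ATP measured by CellTiter-Glo luminescence in the same wells as the beta-lactamase reporter read, on HCT-116 p53RE-bla cells exposed 16 h at 37 C to compounds with rat liver microsomes and NADPH, each 0.5 mg/mL final.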

[7] = p53 small molecule agonists, cell-based qHTS assay: qHTS cell viability counter screen (AID 1963581); note: nearly all actives have a fitted effect of over 45% in size
Outline: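 Counter screen read by CellTiter-Glo luminescence (ATP content, 30 min at room temperature), run in the same wells as the beta-lactamase reporter read. HCT-116 p53RE-bla cells saw compounds for 16 h at 37 C.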

[8] = biological target: 5-hydroxytryptamine receptor 2A (Homo sapiens) (UniProt P28223); assay: 5-hydroxytryptamine receptor 2A (HTR2A) small molecule antagonists, cell-based qHTS assay (AID 1963586); note: nearly all actives have a fitted effect of over 45% in size
Outline: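 CHO cells stably expressing human HTR2A were plated for 18 h at 37 C, then loaded with calcium dye for 1 h. Compounds were preincubated 5 min at room temperature before DOI (4 nM solution) was added. Kinetic fluorescence was read for 3 min.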

[9] = biological target: 5-hydroxytryptamine receptor 2A (Homo sapiens) (UniProt P28223); assay: 5-hydroxytryptamine receptor 2A (HTR2A) small molecule agonists, cell-based qHTS assay (AID 1963587); note: nearly all actives have a fitted effect of over 30% in size
Outline: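 CHO cells stably expressing human HTR2A, plated 18 h, loaded with calcium dye 1 h at 37 C. Agonist mode: compounds added and intracellular calcium fluorescence recorded kinetically for 2 min at 1 sec intervals.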

[10] = biological target: Muscarinic acetylcholine receptor M1 (Homo sapiens) (UniProt P11229); assay: Cholinergic receptor muscarinic 1 (CHRM1) small molecule antagonists, cell-based qHTS assay (AID 1963588); note: nearly all actives have a fitted effect of over 40% in size
Outline: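 Compounds were tested at 15 concentrations in three independent runs. Dye-loaded CHRM1-CHO cells were exposed 5 min at room temperature before stimulation by acetylcholine added at 50nM. Intracellular calcium was read kinetically on FDSS for 3 min.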

[11] = biological target: Muscarinic acetylcholine receptor M1 (Homo sapiens) (UniProt P11229); assay: Cholinergic receptor muscarinic 1 (CHRM1) small molecule agonists, cell-based qHTS assay (AID 1963589); note: nearly all actives have a fitted effect of over 35% in size; note: potency is the fitted concentration of half-maximal effect
Outline: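 Agonist-mode calcium-flux screen: compounds at 15 concentrations, three independent runs, were pin-transferred onto dye-loaded human CHRM1-CHO cells. Fluorescence was then recorded kinetically every second over minutes.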

[12] = cAMP Responsive Elements (CRE) small molecule agonists, cell-based qHTS assay (AID 1963590)
Outline: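 Agonist mode: compound added to CRE-bla HEK 293T cells (2,000/well, 18 h after plating) for 3 h at 37 C/5% CO2. Reporter activity detected via FRET beta-lactamase substrate, 2 h room-temperature loading.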

[13] = cAMP Responsive Elements (CRE) small molecule antagonists, cell-based qHTS assay (AID 1963591; active = well fitted inhibition curve with a large enough effect in the signal ratio in the repeat runs, not every such curve was filed as active; the % refers to the signal ratio)
Outline: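 Antagonist mode: compounds are added alongside the adenylyl cyclase activator NKH477 (0.25 uM final) to CRE-bla HEK293T cells for 3 h. LiveBLAzer FRET substrate, 2 h at room temperature, reports bla expression.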

[14] = biological target: Beta-2 adrenergic receptor (Homo sapiens) (UniProt P07550); assay: Adrenergic beta2 receptor (ADRB2) small molecule antagonists, cell-based qHTS assay (AID 1963592); note: series mostly up to about 92 µM; nearly all actives have a fitted effect of over 50% in size
Outline: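 Assay format: CHO-ADRB2 cells, 18-20hr seeding at 37C/5% CO2, then compound plus 1nM isoproterenol agonist mix for 0.5hr RT. Homogeneous time-resolved fluorescence cAMP detection after 1hr, expressed as 665/615 nm ratio.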

[15] = biological target: D(2) dopamine receptor (Homo sapiens) (UniProt P14416); assay: Dopamine D2 receptor (DRD2) small molecule agonists, cell-based qHTS assay (AID 1963594); note: nearly all actives have a fitted effect of over 35% in size
Outline: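 HEK293 cells stably expressing human DRD2, pre-treated with PDE inhibitor Ro20-1724 (0.1 mM final) and compound 10 min at room temperature, then stimulated with NKH477 (200nM […]) for 30 min. cAMP read by HTRF (665/620 nm).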

[16] = biological target: D(2) dopamine receptor (Homo sapiens) (UniProt P14416); assay: Dopamine D2 receptor (DRD2) small molecule antagonists, cell-based qHTS assay (AID 1963595; active = well fitted inhibition curve with a large enough effect in the signal ratio in the repeat runs, with a control signal flat; the % refers to the signal ratio)
Outline: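 Cells were plated and grown for 24 h at 37 °C. Ro20-1724 (0.1 mM final) went in first, then compound for 10 min. NKH477 (200 nM) with quinpirole (12 nM) followed for 30 min at RT, then HTRF detection reagents for 1 h.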

[17] = p53 small molecule agonists, cell-based qHTS assay with human liver microsomes (AID 1963577);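 note: p53 response element beta-lactamase reporter cells with liver microsomes plus NADPH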
Outline: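 HLM-supplemented p53RE-bla reporter assay: 16 h compound exposure at 37 C, microsomes and NADPH each 0.5 mg/mL final, read by fluorescence intensity.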

[18] = p53 small molecule agonists, cell-based qHTS assay with rat liver microsomes (AID 1963578)
Outline: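 Quantitative HTS of the Tox21 10K library: p53RE-bla cells, rat liver microsomes plus NADPH at 0.5 mg/mL final each, 16 h at 37 C, beta-lactamase fluorescence detection.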

[19] = biological target: Beta-2 adrenergic receptor (Homo sapiens) (UniProt P07550); assay: Adrenergic beta2 receptor (ADRB2) small molecule agonists, cell-based qHTS assay (AID 1963593);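 note: CHO cells stably overexpressing human ADRB2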
Outline: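 CHO cells stably over-expressing ADRB2 were plated overnight at 37C, then dosed with compounds plus a stimulation mix containing 100uM IBMX and 25uM Ro-20-1724 for 0.5hr at room temperature. cAMP was measured by HTRF competition, 1hr.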

[20] = p53 small molecule agonists, cell-based qHTS assay (AID 1963582; active = well fitted activation curve with a large enough effect in the signal ratio in the repeat runs, not every such curve was filed as active; the % refers to the signal ratio)
Outline: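 Read-out is beta-lactamase FRET fluorescence after 2 h at room temperature with LiveBLAzer B/G substrate. p53 response element-bla cells were treated 16 h at 37 C with compounds in DMSO, added 5 h after seeding.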

Measured: Potency

Beta-2 adrenergic receptor (Homo sapiens), sequence (P07550 whole entry, looked up): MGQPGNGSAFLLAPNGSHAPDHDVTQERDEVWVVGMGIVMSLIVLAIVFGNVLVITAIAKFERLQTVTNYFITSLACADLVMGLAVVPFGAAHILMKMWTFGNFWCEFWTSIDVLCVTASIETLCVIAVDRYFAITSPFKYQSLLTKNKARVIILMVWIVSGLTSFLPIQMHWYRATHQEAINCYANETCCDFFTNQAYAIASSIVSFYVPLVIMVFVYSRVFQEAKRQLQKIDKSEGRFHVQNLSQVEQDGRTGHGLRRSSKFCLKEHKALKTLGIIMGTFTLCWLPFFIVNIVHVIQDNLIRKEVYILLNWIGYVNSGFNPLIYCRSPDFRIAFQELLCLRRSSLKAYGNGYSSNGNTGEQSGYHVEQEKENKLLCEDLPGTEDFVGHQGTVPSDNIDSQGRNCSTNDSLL
Gonadotropin-releasing hormone receptor (Homo sapiens), sequence (P30968 whole entry, looked up): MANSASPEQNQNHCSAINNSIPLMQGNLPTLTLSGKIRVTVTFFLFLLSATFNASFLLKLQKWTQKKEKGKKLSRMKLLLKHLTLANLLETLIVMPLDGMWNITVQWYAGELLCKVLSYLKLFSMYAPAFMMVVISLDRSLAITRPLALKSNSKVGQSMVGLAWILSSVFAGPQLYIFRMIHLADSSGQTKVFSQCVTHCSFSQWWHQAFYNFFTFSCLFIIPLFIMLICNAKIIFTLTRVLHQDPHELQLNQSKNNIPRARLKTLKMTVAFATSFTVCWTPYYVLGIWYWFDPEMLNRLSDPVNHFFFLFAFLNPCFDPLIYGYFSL
Muscarinic acetylcholine receptor M1 (Homo sapiens), sequence (P11229 whole entry, looked up): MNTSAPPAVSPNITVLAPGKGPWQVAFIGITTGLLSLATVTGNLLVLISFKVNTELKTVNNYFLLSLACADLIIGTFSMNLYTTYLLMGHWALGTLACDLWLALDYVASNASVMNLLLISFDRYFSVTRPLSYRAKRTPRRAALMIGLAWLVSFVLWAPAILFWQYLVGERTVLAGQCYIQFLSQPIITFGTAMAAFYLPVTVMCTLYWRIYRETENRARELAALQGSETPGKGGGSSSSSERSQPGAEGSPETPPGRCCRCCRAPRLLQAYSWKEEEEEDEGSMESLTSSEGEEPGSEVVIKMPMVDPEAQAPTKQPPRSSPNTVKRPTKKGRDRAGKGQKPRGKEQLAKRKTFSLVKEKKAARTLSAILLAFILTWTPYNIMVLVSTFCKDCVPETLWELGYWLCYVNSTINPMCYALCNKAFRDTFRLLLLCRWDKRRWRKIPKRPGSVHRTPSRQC
5-hydroxytryptamine receptor 2A (Homo sapiens), sequence (P28223 whole entry, looked up): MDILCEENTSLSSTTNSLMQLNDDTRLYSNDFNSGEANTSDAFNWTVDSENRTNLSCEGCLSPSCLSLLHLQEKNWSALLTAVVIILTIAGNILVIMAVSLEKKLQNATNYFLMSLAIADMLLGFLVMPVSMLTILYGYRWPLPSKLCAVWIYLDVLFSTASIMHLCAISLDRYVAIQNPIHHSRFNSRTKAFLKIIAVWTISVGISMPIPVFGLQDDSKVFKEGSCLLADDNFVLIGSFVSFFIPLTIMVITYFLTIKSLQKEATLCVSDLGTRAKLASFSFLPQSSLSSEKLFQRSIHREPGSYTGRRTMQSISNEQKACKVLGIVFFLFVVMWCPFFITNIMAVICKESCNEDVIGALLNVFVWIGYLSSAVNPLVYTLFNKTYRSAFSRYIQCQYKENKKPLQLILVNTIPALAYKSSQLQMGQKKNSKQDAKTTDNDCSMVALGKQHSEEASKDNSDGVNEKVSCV
KiSS-1 receptor (Homo sapiens), sequence (Q969F8 whole entry, looked up): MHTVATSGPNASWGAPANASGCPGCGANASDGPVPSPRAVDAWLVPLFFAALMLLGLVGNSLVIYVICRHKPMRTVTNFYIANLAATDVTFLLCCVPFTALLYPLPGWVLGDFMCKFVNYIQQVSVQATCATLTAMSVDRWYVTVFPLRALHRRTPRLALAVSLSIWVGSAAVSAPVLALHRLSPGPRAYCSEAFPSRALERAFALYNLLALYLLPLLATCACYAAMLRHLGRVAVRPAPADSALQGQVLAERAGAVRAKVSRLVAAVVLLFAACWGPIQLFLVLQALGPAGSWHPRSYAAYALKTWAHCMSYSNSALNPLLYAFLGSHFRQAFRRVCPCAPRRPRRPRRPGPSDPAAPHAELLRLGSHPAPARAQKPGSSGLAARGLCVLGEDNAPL
D(2) dopamine receptor (Homo sapiens), sequence (P14416 whole entry, looked up): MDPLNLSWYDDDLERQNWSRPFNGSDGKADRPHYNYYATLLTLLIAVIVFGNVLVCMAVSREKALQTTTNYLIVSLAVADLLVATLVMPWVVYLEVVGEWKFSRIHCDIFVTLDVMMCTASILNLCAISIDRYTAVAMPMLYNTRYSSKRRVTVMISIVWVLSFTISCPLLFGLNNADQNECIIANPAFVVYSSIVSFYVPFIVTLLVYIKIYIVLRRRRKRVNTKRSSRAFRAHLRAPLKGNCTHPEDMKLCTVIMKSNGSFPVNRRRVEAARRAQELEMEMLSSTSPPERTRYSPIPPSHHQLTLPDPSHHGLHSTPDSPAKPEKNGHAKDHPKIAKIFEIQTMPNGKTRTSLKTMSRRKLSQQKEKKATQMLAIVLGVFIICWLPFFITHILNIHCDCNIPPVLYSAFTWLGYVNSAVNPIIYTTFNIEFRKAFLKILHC

C/C=C/C=C/C(=O)O
inactive: [1] | [2] | [3] | [4] | [5] | [6] | [7] | [8] | [9] | [10] | [11] | [12] | [13] | [14] | [15] | [16]

O=C(O)Cn1c(=O)n(Cc2ccc(Br)cc2F)c(=O)c2ccc(Cl)cc21
inactive: [1] | [2] | [3] | [4] | [17] | [18] | [5] | [6] | [7] | [9] | [10] | [11] | [12] | [13] | [14] | [19] | [15] | [16]

COC(=O)CC(=O)OC
inactive: [1] | [2] | [4] | [17] | [18] | [5] | [6] | [7] | [20] | [8] | [9] | [10] | [12] | [13] | [14] | [15] | [16]
20.3 µM (active) and inactive: [11]

Cc1c(N(C)C)c(=O)n(-c2ccccc2)n1C
inactive: [1] | [2] | [3] | [4] | [5] | [6] | [7] | [8] | [10] | [11] | [12] | [14] | [19] | [15] | [16]

Cc1ccc2c(c1)C(=O)OC2=O
inactive: [1] | [2] | [3] | [4] | [17] | [18] | [5] | [7] | [20] | [8] | [9] | [10] | [11] | [12] | [13] | [14] | [19] | [15] | [16]

CC(O)(P(=O)(O)O)P(=O)(O)O
inactive: [1] | [2] | [3] | [4] | [5] | [6] | [7] | [12] | [14] | [19] | [15] | [16]

NS(=O)(=O)c1cc2c(cc1Cl)NC=NS2(=O)=O
inactive: [1] | [4] | [17] | [18] | [5] | [6] | [7] | [20] | [8] | [9] | [10] | [11] | [12] | [13] | [14] | [19] | [15] | [16]

CC(=O)CC(c1ccccc1)c1c(O)c2ccccc2oc1=O (centres undefined)
inactive: [1] | [2] | [3] | [4] | [6] | [7] | [12] | [13] | [14] | [19] | [15] | [16]

Cc1ccc(S(=O)(=O)O)cc1
inactive: [1] | [2] | [3] | [4] | [5] | [6] | [7] | [8] | [9] | [10] | [11] | [12] | [13] | [14] | [19] | [15] | [16]

CCCCCCC(C)(C)S
inactive: [1] | [3] | [4] | [5] | [6] | [7] | [8] | [9] | [10] | [11] | [12] | [13] | [14] | [19] | [15] | [16]

CCOC(N)=O
inactive: [1] | [2] | [3] | [4] | [17] | [18] | [7] | [20] | [12] | [13] | [14] | [19] | [15] | [16]

Cc1ccc(C(C)C)c(O)c1
inactive: [1] | [2] | [3] | [4] | [17] | [18] | [5] | [7] | [20] | [8] | [9] | [10] | [11] | [12] | [13] | [15] | [16]

COCCc1ccc(OCC(O)CNC(C)C)cc1 (centres undefined)
inactive: [2] | [3] | [4] | [17] | [18] | [5] | [6] | [7] | [20] | [12] | [13] | [16]

— PubChem BioAssay (Tox21)
